Columns and labels:
Assay in all cases: PBM binding z-score (relative to random genomic background probes); higher = stronger binding; sequences stand for … in GC…GCGATTGACAGCGTAGAATGAAGG
[1] = tested on: FXR:RXRa (NR concentration 270 nM, RXRa partner concentration 90 nM)
Procedure, shortened: (§1)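 Binding z-scores were set against random background probes. The data came from custom Agilent 4×180K protein-binding microarrays carrying double-stranded probes with 34-nt variable regions, incubated 1 h with ligand-free nuclear receptor dimers. Partner-specific antibodies detected binding, and scanned fluorescence was regression-normalized.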

[2] = tested on: LXRa:RXRa (NR concentration 270 nM, RXRa partner concentration 90 nM)
Procedure, shortened: as §1

[3] = tested on: LXRa homodimer (NR concentration 270 nM)
Procedure, shortened: as §1

[4] = tested on: LXRb:RXRa (NR concentration 270 nM, RXRa partner concentration 90 nM)
Procedure, shortened: as §1

[5] = tested on: LXRb homodimer (NR concentration 270 nM)
Procedure, shortened: as §1

[6] = tested on: PPARa:RXRa (NR concentration 270 nM, RXRa partner concentration 90 nM)
Procedure, shortened: as §1

[7] = tested on: PPARg:RXRa (NR concentration 180 nM, RXRa partner concentration 90 nM)
Procedure, shortened: as §1

[8] = tested on: PPARg:RXRa 270nM:90nM, anti-RXR (NR concentration 270 nM, RXRa partner concentration 90 nM)
Procedure, shortened: as §1

[9] = tested on: PPARg:RXRa 30nM:10nM, anti-RXR (NR concentration 30 nM, RXRa partner concentration 10 nM)
Procedure, shortened: as §1

[10] = tested on: PPARg:RXRa 90nM:30nM, anti-RXR (NR concentration 90 nM, RXRa partner concentration 30 nM)
Procedure, shortened: as §1

[11] = tested on: PPARg:RXRa DBDmut IVT, anti-RXR (DBD mutation: RXRa K156A/R161A, NR concentration 270 nM, RXRa partner concentration 90 nM)
Procedure, shortened: as §1

[12] = tested on: PPARg:RXRa IVT, anti-PPARg (NR concentration 270 nM, RXRa partner concentration 90 nM)
Procedure, shortened: as §1

[13] = tested on: PPARg DBDmut:RXRa IVT, anti-PPARg (DBD mutation: PPARg1 K132A/R137A, NR concentration 270 nM, RXRa partner concentration 90 nM)
Procedure, shortened: as §1

[14] = tested on: PPARg DBDmut IVT, anti-PPARg (DBD mutation: PPARg1 K132A/R137A, NR concentration 270 nM)
Procedure, shortened: as §1

[15] = tested on: PPARg homodimer (NR concentration 180 nM)
Procedure, shortened: as §1

[16] = tested on: PXR:RXRa (NR concentration 270 nM, RXRa partner concentration 90 nM)
Procedure, shortened: as §1

[17] = tested on: PXR homodimer (NR concentration 270 nM)
Procedure, shortened: as §1

[18] = tested on: RARa:RXR (NR concentration 270 nM, RXRa partner concentration 90 nM)
Procedure, shortened: as §1

[19] = tested on: RARa homodimer (NR concentration 270 nM)
Procedure, shortened: as §1

[20] = tested on: RARb:RXRa (NR concentration 270 nM, RXRa partner concentration 90 nM)
Procedure, shortened: as §1

| Sequence | PBM binding z-score [1] | PBM binding z-score [2] | PBM binding z-score [3] | PBM binding z-score [4] | PBM binding z-score [5] | PBM binding z-score [6] | PBM binding z-score [7] | PBM binding z-score [8] | PBM binding z-score [9] | PBM binding z-score [10] | PBM binding z-score [11] | PBM binding z-score [12] | PBM binding z-score [13] | PBM binding z-score [14] | PBM binding z-score [15] | PBM binding z-score [16] | PBM binding z-score [17] | PBM binding z-score [18] | PBM binding z-score [19] | PBM binding z-score [20] |
| --- | --- | --- | --- | --- | --- | --- | --- | --- | --- | --- | --- | --- | --- | --- | --- | --- | --- | --- | --- | --- |
| CGAACTAGGTCATTAACAGGACAGTGAATAGTAA | 3.27 | 2.59 | 0.8 | 1.88 | -0.0794 | 4.12 | 7.01 | 5.93 | 3.43 | 5.45 | 8.02 | 7.96 | 3.04 | 1.69 | 2.06 | 1.28 | 0.557 | 1.97 | 0.792 | 3.27 |
| GATACAGGGTCATGGCCAGAGTACGCGTATTGAT | 6.5 | 4.72 | -0.00415 | 3.79 | -0.283 | 5.65 | 6.02 | 6.38 | 2.73 | 4.67 | 3.28 | 4.13 | 0.893 | -0.182 | 1.88 | 4.2 | -0.295 | 5.43 | 0.00513 | 4.31 |
| ACTAACGGGTCAACGAGGTTATAGCACGCGTATA | 6.32 | 4.49 | 0.715 | 3.82 | 0.313 | 5.19 | 4.64 | 4.34 | 1.48 | 2.98 | 1.94 | 3.19 | 1.38 | 1.31 | 2.63 | 4.96 | 2.39 | 5.01 | 0.559 | 3.91 |
| ACTCGGAGAACAAAGGTCAGAGCTACGCCAGTGA | 3.2 | 3.85 | 1.8 | 3.29 | 0.2 | 4.69 | 5.98 | 5.81 | 4.63 | 6.07 | 0.49 | 2.78 | 0.171 | -0.0554 | 1.94 | 3.41 | 0.0377 | 3.89 | 0.493 | 4.21 |
| CGAACGAGGGCATGAGTTGTTAGCAAATGCCGAT | 0.401 | 0.0861 | -0.503 | 0.156 | -1.1 | 1.01 | 1.08 | 1.21 | -0.27 | 0.425 | 3.23 | 2.05 | -0.603 | -0.6 | -0.0331 | 0.251 | -0.0972 | 0.245 | -0.393 | 1.98 |
| CCTAGTTGGTCAAGGTCACACAAGCTATAGGTAC | 4.29 | 3.95 | 1.98 | 3.76 | 1.03 | 4.21 | 3.5 | 4.1 | 1.36 | 2.63 | 2.43 | 4.01 | 1.16 | 1.04 | 4.16 | 4.47 | 2.97 | 4.29 | 2.77 | 4.33 |
| TCCAGTAGGTTAGTCGGGGCATTCAGCCAACATA | 0.407 | 0.471 | 0.422 | 0.794 | -0.477 | 1.38 | 0.45 | 2.08 | 2.7 | 2.41 | 3.62 | 3.02 | -0.197 | -0.452 | 0.925 | 0.439 | 0.18 | 0.346 | 0.0406 | 0.79 |
| GCTTGTAGATCAAGGTTAAGCAAGACTAAGCTAA | 0.263 | 0.428 | -0.624 | 0.0406 | -0.925 | 1.77 | 1.05 | 1.94 | 0.405 | 1.6 | 1.5 | 1.36 | -0.46 | -0.377 | 0.0849 | 0.191 | -0.43 | 1.07 | -0.348 | 0.844 |
| CGTCCAAGGGCAAAGGTCAGTGAAGAGATGACGG | 4.46 | 4.17 | 0.705 | 3.56 | -0.199 | 5.39 | 8.11 | 7.1 | 5.37 | 7.34 | 1.01 | 4.07 | -0.495 | -0.877 | 1.99 | 4.76 | 0.541 | 6.49 | 0.911 | 4.78 |
| ATCGAAAGGTCGCGAGGTGAGTATACAGAAAGGC | 5.31 | 4.1 | -0.00351 | 3.19 | -0.0982 | 5.26 | 4.54 | 4.93 | 1.89 | 3.56 | 0.5 | 3.13 | 1.02 | 0.918 | 1.25 | 3.33 | 0.012 | 4.35 | 0.464 | 4.48 |
| TCGAGTTGGTTACCAATGGGGCATTCAGCTTTCT | -0.51 | -0.505 | -1.1 | -0.17 | -0.988 | -0.0256 | -0.676 | 0.352 | 0.536 | 0.652 | 0.424 | -0.405 | -1.9 | -0.375 | -1.66 | -0.425 | -0.63 | -0.69 | -1.31 | -0.219 |
| AGAATGAGGTTATTATGATCAGGGAATTGCGGTC | 1.62 | 1.46 | 0.202 | 1.16 | 0.134 | 2.71 | 1.93 | 1.96 | 0.795 | 1.48 | 3.67 | 2.89 | 1.32 | 0.834 | 0.53 | 1.11 | 0.371 | 1.34 | 0.69 | 1.24 |
| TCGAGCAGGCCAGAGGGTCACTCAAGAGGTACGG | 0.628 | 0.741 | -0.581 | 1.11 | -1.33 | 2.24 | 1.04 | 1.6 | 0.223 | 1.31 | -0.0196 | 0.342 | -0.384 | -1.69 | 0.386 | 1.76 | -0.594 | 2.13 | -0.84 | 2.19 |
| CCGACTGGGGCAAAGGGTACCATACTCAGTACGA | -0.124 | -0.144 | -0.41 | 0.194 | -1.06 | 3.81 | 8.34 | 7.63 | 6.97 | 8.88 | 3.56 | 4.9 | -0.131 | -0.788 | 1.03 | -0.113 | -0.353 | 0.544 | -0.388 | 1.11 |
